Laboratory results published in PubChem BioAssay AID559 (PCMD, 2006).
About 100 (0.2%) of roughly 62,000 compounds were called active. Many of the other results were omitted from the sample, so actives are more common in it than they were. A number with no mark means an inactive call. Cut-off read from the data, not from the text of the source: active = inhibition above about 20%; inactive = the rest.

Each molecule was assayed against DNA-directed RNA polymerase subunit beta (Escherichia coli (strain K12)) (UniProt P0A8V2) (assay: E. coli RNAP inhibitors, biochemical (AID 559;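 note: 0% = enzyme without compound and 100% = no enzyme blank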)). Conditions: fluorescence transcription assay, stronger effect = higher value,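 tested at 10 µM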.
DNA-directed RNA polymerase subunit beta (Escherichia coli (strain K12)), sequence (P0A8V2 whole entry, looked up): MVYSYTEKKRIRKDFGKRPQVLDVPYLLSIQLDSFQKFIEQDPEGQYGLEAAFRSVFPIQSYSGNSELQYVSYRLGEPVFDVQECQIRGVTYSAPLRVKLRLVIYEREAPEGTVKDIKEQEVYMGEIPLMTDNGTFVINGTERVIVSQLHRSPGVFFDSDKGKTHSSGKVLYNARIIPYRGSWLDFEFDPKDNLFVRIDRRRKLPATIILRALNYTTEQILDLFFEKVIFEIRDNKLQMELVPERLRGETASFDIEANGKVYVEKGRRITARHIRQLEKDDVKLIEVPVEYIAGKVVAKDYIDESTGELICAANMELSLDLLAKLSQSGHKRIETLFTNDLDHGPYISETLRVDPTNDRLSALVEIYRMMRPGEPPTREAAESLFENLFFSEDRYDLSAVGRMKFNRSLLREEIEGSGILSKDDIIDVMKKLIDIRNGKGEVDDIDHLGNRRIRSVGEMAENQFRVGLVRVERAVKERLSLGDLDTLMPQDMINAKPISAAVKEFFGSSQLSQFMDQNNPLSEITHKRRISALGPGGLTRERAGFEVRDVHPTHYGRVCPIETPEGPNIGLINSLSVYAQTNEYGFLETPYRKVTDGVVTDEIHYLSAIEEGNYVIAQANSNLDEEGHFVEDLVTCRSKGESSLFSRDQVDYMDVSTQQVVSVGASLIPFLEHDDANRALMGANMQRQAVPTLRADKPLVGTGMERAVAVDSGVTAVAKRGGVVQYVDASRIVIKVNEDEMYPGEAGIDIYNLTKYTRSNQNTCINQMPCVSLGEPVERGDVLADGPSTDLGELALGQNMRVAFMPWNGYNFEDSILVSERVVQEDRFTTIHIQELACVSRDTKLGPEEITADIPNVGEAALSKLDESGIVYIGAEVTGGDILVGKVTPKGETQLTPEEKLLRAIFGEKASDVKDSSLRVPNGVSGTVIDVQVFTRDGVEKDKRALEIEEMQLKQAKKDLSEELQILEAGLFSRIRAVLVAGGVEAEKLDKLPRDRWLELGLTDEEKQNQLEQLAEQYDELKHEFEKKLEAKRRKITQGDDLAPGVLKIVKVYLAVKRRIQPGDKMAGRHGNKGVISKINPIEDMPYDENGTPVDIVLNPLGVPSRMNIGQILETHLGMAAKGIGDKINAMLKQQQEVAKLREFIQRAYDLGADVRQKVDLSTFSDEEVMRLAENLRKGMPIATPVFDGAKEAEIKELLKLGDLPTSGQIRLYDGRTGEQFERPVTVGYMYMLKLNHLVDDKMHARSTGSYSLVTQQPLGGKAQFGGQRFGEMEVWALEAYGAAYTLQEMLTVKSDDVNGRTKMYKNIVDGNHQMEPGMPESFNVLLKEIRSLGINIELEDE

| SMILES | inhibition |
| --- | --- |
| COc1ccccc1C(=O)N1CCNC(=O)C1CC(=O)Nc1ccc(Cl)cc1 (stereo not drawn) | 7.25% |
| CCOC(=O)N1CCN(C(=O)c2ccc3nc4cc(Cl)ccc4c(=O)n3c2)CC1 | -20.1% |
| CC(C)N(C(=O)Cn1c(SCC(=O)N2CCN(c3ccccc3)CC2)nc2ccccc21)C(C)C | 5.85% |
| CCOC(=O)c1ccc(NC(=O)CSc2ncccn2)cc1 | 18.1% |
| O=C(COC(=O)c1ccccc1C(=O)c1ccccc1)c1ccco1 | 4.61% |
| COC(=O)c1ccc(C2CC(=O)Nc3cc(OC)c(OC)cc32)cc1 (stereo not drawn) | 3.45% |
| Cc1ccc(C(=O)CSc2nc3ccccc3c(=O)n2N)o1 | 4.54% |
| CCCCCCn1c(SCC(=O)c2ccccc2)nc2c1c(=O)[nH]c(=O)n2C | -4.3% |
| CCc1cccc2c3c([nH]c12)C(CC)(CC(=O)O)OCC3 (stereo not drawn) | 8.22% |
| CC(C)NS(=O)(=O)c1ccc(NC(=O)c2cccnc2)cc1 | 4.79% |
| CCOc1ccc(Cn2c(SCCCCC#N)nc3c2c(=O)n(C)c(=O)n3C)cc1OCC | 1.66% |
| C=CCNc1nnc(SCC(=O)N2CCCCC2)c2ccccc12 | 5.18% |
| O=C(CNS(=O)(=O)c1cccc(C(F)(F)F)c1)Nc1ccccc1F | 12.6% |
| COc1cc(C2C3C(=O)N(c4ccccc4)C(=O)C3ON2c2ccccc2)ccc1O (stereo not drawn) | 6.83% |
| CC(=O)Oc1cccc(N2C(=O)C3CC=C(Cl)CC3C2=O)c1 (stereo not drawn) | 9.02% |
| O=C(Nc1nc2cc3c(cc2s1)OCCO3)c1cccc(S(=O)(=O)N2CCOCC2)c1 | -1.12% |
| Cc1ccc(NC(=O)c2cc(-c3ccc(C)o3)nc3ccccc23)nc1 | 2.57% |
| O=C(Nc1ccccc1N1CCCCC1)c1ccc2nccnc2c1 | 5.19% |
| O=C(O)C1CC=CCC1C(=O)NCCc1ccccc1 (stereo not drawn) | -1.18% |
| CCC(=O)Nc1cccc(NC(=O)c2cccnc2)c1 | 1.22% |
| CC(=O)c1cccc(NC(=O)N2CCCC2C(=O)NCCC(C)C)c1 (stereo not drawn) | 6.83% |
| CN1CCc2c(sc3c2c(NCc2ccco2)nc2nnnn23)C1 | -5.9% |
| CCOC(=O)C1C(=O)C=C(c2ccc(OC)cc2)CC1c1ccco1 (stereo not drawn) | 0.68% |
| Cc1ccc(C)c2[nH]c(=O)c(CCNC(=O)CC(C)C)cc12 | 6.91% |

| SMILES | inhibition |
| --- | --- |
| CC1(c2ccccc2Cl)NC(=O)N(CC(=O)NC(=O)NCc2ccco2)C1=O (stereo not drawn) | 3.56% |
| O=C(NCc1cccs1)C1CCN(S(=O)(=O)c2ccc3c(c2)OCCO3)CC1 | 7.85% |
| CC(C)(C)NC(=O)NC(=O)COC(=O)Cn1c(C(F)(F)F)nc2ccccc21 | -0.99% |
| COc1ccc(CN2CN(C(C)C)CSC2=S)cc1 | 0.75% |
| Cc1cccc(N2C(=O)SC(N(CC(=O)O)c3cccc(C)c3)C2=O)c1 (stereo not drawn) | 6.1% |
| Cc1cccc(C2c3c(n(C)c(=O)n(C)c3=O)N=C3c4ccccc4C(=O)C32)c1 (stereo not drawn) | 8.94% |
| COc1ccccc1-c1c(C)nn2c(C)c(C(C)=O)cnc12 | 1.22% |
| CCc1c(C)c2c(C)[nH]nc2oc1=O | 6.94% |
| Clc1ccc(C2CC(c3cccs3)n3ncnc3N2)cc1Cl (stereo not drawn) | 3.31% |
| COCCN(CC(=O)Nc1ccccc1C)S(=O)(=O)c1ccc(S(=O)(=O)N2CCCC2)cc1 | 4.44% |
| CC(=O)c1nc(N2C(=O)C3CC=C(C)CC3C2=O)sc1C (stereo not drawn) | 8.57% |
| Cc1cc2c(=O)n(C)c(SCC(=O)c3cc4ccccc4o3)nc2s1 | 20.9% (active) |
| Cc1cc(C)nc(NC2=NCC(=O)N2c2ccc(Cl)cc2)n1 | 9.3% |
| COc1ccc(-n2nnc3c(=O)n(CC(=O)OCc4ccccc4)cnc32)cc1 | 1.78% |
| C=C(Br)CN1CCN(CC(=C)Br)CC1 | 5.48% |
| Cn1cccc1C(=O)NC(=O)COC(=O)Cc1coc2ccc3ccccc3c12 | 4.62% |
| O=C(N1CCOCC1)N1CCOCC1 | 0.65% |
| CC1CCCN(c2ccc(C(=O)NCCc3ccccc3)cn2)C1 (stereo not drawn) | 9.14% |
| CC1CC(C)CN(CC(=O)Nc2ccc(S(N)(=O)=O)cc2)C1 (stereo not drawn) | 4.05% |
| COc1ccc(Cl)cc1S(=O)(=O)Nc1cccc(C(=O)O)c1 | 4.26% |
| CCCOc1ccccc1-c1nc(SCCC(=O)O)n[nH]1 | 4.03% |
| CCc1c(C)sc(NC(=O)c2ccc(Br)o2)c1C(=O)OC | 3.85% |
| O=S(=O)(O)c1nc2ccccc2n1Cc1ccc(Cl)cc1Cl | 4.09% |
| CCCn1c(SCC(=O)Nc2c(C)cccc2C)nnc1C(C)C | -6.26% |
